According to PubChem BioAssay AID1440 (NMMLSC, 2008):
Among all 220,000 compounds or so, fewer than 10 were called active. Not shown: some 92% with an inconclusive outcome. No rule for the calls is given here. These entries were drawn from the full list.

Molecular target: Guanine nucleotide-binding protein G(o) subunit alpha (Homo sapiens) + Regulator of G-protein signaling 19 (Homo sapiens) (UniProt P09471+P49795)
Experiment: modulators of human RGS19-Gαo interaction – biochemical, multiplexed bead flow cytometry (AID 1440);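 also: fluorescent Galpha o activated by aluminum fluoride binding bead-coupled RGS19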
Details: RGS19-Galphao binding, at 10 µM

Guanine nucleotide-binding protein G(o) subunit alpha (Homo sapiens) + Regulator of G-protein signaling 19 (Homo sapiens), sequence (P09471 whole entry, looked up): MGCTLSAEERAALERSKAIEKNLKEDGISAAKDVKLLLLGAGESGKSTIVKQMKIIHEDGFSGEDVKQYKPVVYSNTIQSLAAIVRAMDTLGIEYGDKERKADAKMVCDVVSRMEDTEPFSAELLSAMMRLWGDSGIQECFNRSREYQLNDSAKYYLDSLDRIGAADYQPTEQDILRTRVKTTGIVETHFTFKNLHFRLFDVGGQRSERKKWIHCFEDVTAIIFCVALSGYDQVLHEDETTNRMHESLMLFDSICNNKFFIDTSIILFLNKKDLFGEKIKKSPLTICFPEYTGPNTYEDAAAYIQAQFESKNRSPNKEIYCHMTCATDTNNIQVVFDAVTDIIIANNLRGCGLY
Guanine nucleotide-binding protein G(o) subunit alpha (Homo sapiens) + Regulator of G-protein signaling 19 (Homo sapiens), sequence (P49795 whole entry, looked up): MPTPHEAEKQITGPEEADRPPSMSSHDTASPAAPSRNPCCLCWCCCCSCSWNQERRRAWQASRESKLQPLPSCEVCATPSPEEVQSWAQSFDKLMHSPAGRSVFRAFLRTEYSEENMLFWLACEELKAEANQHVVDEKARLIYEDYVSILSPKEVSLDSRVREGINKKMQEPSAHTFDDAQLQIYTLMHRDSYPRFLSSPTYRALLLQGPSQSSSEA

First: O=C(c1ccccc1)N1CCCCCC1
Second: O=C(NCc1ccccc1)c1ccccc1OCC(=O)N1CCCCC1
The binding response (% of control) of the first is higher: 58.2% for the first, 38.1% for the second.

First: O=C(NC1CCCC1)C1CCC(CNS(=O)(=O)c2cccs2)CC1 (stereo unspecified)
Second: O=C(NCC(c1cccnc1)N1CCN(c2ccc(F)cc2)CC1)C1CCCCC1 (stereo unspecified)
The binding response (% of control) of the first is lower: 88.8% for the first, 104% for the second.

Going from `CCOC(=O)c1ccc(N2CN=C3SCC(=O)N3C2)cc1` to `Cc1ccc(C(=O)CSc2nc(N)cc(=O)[nH]2)cc1`, the binding response (% of control) falls from 94.6% to 64.8%.

Going from `COc1ccc(-c2[nH]nc3c2C(c2ccsc2)C(C#N)=C(N)O3)cc1` (stereo unspecified) to `COc1ccc(-c2nc(-c3ccccc3)nc(N3CCN(C)CC3)c2C#N)cc1`, the binding response (% of control) rises from 80.2% to 114%.

Going from `COc1ccccc1NC(=O)CSc1nnc(C2CCCCC2)n1C` to `O=C(CSc1nc2ccccc2c(=O)n1CC1CCCO1)NCC1CCCO1` (stereo unspecified), the binding response (% of control) rises from 50.3% to 94.2%.

Going from `CC/C(Cc1ccccc1)=N/NC(=O)c1cccc(Br)c1` to `Cc1ccc(C(=O)NNC(=O)C2CCN(Cc3ccccc3)CC2)cc1`, the binding response (% of control) falls from 130% to 96.2%.

First: COC(=O)c1c(CSc2cccc(C)c2)noc1C(=O)NCc1ccco1
Second: Cc1ccc(-c2cc(C(=O)OCC(=O)Nc3cc(C)on3)c3ccccc3n2)c(C)c1
The binding response (% of control) of the first is higher: 102% for the first, 81.7% for the second.

Going from `CC(C)COCC1CC2(CC(C)C(=O)CC2=O)C(=O)O1` (stereo unspecified) to `CC1(C)C2CCC1(CS(=O)(=O)NCc1ccc(C(=O)O)cc1)C(=O)C2` (stereo unspecified), the binding response (% of control) rises from 56.6% to 107%.

First: CCc1nnc(NC(=O)COC(=O)CN2C(=O)c3ccccc3C2=O)s1
Second: CCOC(=O)C1=C(C)NC2=C(C(=O)c3ccccc32)C1c1cccnc1 (stereo unspecified)
The binding response (% of control) of the first is lower: 62.2% for the first, 104% for the second.

First: COCCn1c(SCC(=O)c2ccc3c(c2)OCCO3)nnc1C(C)C
Second: CCc1ncc(C(=O)c2ccc(OC)cc2)n1C
The binding response (% of control) of the first is lower: 59.5% for the first, 108% for the second.

Compared with `Cc1onc(-c2c(Cl)cccc2Cl)c1C(=O)Nn1cnnc1`, `Cc1noc(C)c1C(=O)Nc1cccnc1` is lower in binding response (% of control): 102% for the first, 77.2% for the second.

First: O=C(CN1CCCCCC1=O)OCc1ncc(-c2ccccc2)o1
Second: Cc1cc(C)n(C2CCCCC2OC(=O)c2ccccc2)n1 (stereo unspecified)
The binding response (% of control) of the first is lower: 96.5% for the first, 110% for the second.

Compared with `O=C1Nc2ccccc2/C1=C\c1cccn1-c1ccc(OC(F)(F)F)cc1`, `O=C(CSc1nnc(COc2ccc(Cl)cc2)o1)N1c2ccccc2CCc2ccccc21` is higher in binding response (% of control): 63.3% for the first, 98.2% for the second.

Compared with `C/C(=N\NC(=O)CSc1nc2nc(C)cc(C)n2n1)c1ccccc1`, `CC(=O)c1cc2c(cc1NS(=O)(=O)c1ccccc1)OCO2` is lower in binding response (% of control): 96.1% for the first, 94.9% for the second.

Compared with `O=C(NCCCCC(NC(=O)c1ccc([N+](=O)[O-])cc1)C(=O)O)c1ccc([N+](=O)[O-])cc1` (stereo unspecified), `Cc1ccc(Cl)c(NC(=O)COC(=O)c2ccccc2C(=O)c2ccc(Cl)c([N+](=O)[O-])c2)c1Cl` is higher in binding response (% of control): 95.5% for the first, 115% for the second.

Compared with `CCOC(=O)Cn1nc(/C=C/c2ccc(C)cc2)ccc1=O`, `Cc1nn(Cc2ccc(Cl)cc2)c(C)c1N` is higher in binding response (% of control): -18.6% for the first, 8.58% for the second.

Going from `COC(=O)c1sccc1-c1ccc(C(=O)Nc2ccccc2)o1` to `CN(C)S(=O)(=O)c1ccc(C(=O)Nc2nnc(SCc3ccccc3)s2)cc1`, the binding response (% of control) falls from 122% to -32.2%.

Compared with `COC(=O)C(NC(=O)Nc1ccccc1OC)C(C)C` (stereo unspecified), `C[C@H](NS(=O)(=O)c1ccccc1F)C(=O)OCC(=O)N1CCc2ccccc21` is higher in binding response (% of control): 93.4% for the first, 106% for the second.

First: CC(=O)Nc1ccc(OCC=C(Cl)Cl)cc1
Second: CC(C)SCCCCOc1ccc2ccccc2c1
The binding response (% of control) of the first is lower: 82.1% for the first, 88.9% for the second.

Compared with `NC(=S)N/N=C1\CCSc2ccc(Cl)cc21`, `Cc1ccc(S(=O)(=O)N2CCSC2)cc1C` is higher in binding response (% of control): 69% for the first, 113% for the second.

Going from `Cc1ccc(S(=O)(=O)c2c(N)n(Cc3ccco3)c3nc4ccccc4nc23)cc1C` to `Cc1cc2cc(CN(Cc3ccco3)C(=O)NCc3ccccc3)c(=O)[nH]c2cc1C`, the binding response (% of control) rises from 92.1% to 98.1%.

Compared with `Clc1ccc(Cc2noc(CN3CCN(c4ccccc4)CC3)n2)c(Cl)c1`, `CCOC(=O)c1nnn(-c2nc(N3CCCC3)nc(N3CCCC3)n2)c1-c1ccccc1` is higher in binding response (% of control): -14.4% for the first, 112% for the second.

First: CC1(C)Cc2c(c(N3CCOCC3)nc3snc(N)c23)CO1
Second: O=S1(=O)C=CC(N2CCOCC2)C1 (stereo unspecified)
The binding response (% of control) of the first is lower: 20.9% for the first, 162% for the second.

First: CCC(=O)NCCc1cc2cc(C)c(C)cc2[nH]c1=O
Second: COC(=O)Cc1c(C)nc2nc(-c3ccc(Cl)cc3)[nH]n2c1=O
The binding response (% of control) of the first is lower: 96.3% for the first, 112% for the second.

First: CC(C)(C#N)NC(=O)c1ccco1
Second: CC12CC(c3ccccc3O1)N(C(=O)c1ccco1)C(=O)N2c1ccccc1 (stereo unspecified)
The binding response (% of control) of the first is lower: 87.8% for the first, 95.1% for the second.

Compared with `O=S1(=O)CCN2C(Cc3ccc(SC(F)F)cc3)=CSC2=N1`, `COc1ccc(Cc2nc3ccc(S(N)(=O)=O)cc3[nH]2)cc1OC` is lower in binding response (% of control): 121% for the first, 56.5% for the second.

Compared with `CCCCN1c2ccccc2N(CCCO)c2cc(C)nnc21`, `Cn1cnnc1SCC(=O)N1N=C2/C(=C/c3ccco3)CCCC2C1c1ccco1` (stereo unspecified) is lower in binding response (% of control): 99% for the first, 61.5% for the second.

Compared with `CC(NS(=O)(=O)c1cccc(Cl)c1)C(=O)Nc1ccc(-c2nc3ccccc3s2)cc1` (stereo unspecified), `CC1CN(S(=O)(=O)c2cccc(-c3cn4ccccc4n3)c2)CC(C)O1` (stereo unspecified) is lower in binding response (% of control): 115% for the first, 105% for the second.
